PABP1 MLLE inh – inhibitors of microRNA-mediated deadenylation, human PABP1 MLLE binding; P11940; 360,000 compounds, 0.36% hits; AID 588489; inhibition, % at 20 µM; GST-MLLE / FITC-PAM2 fluorescence polarization; in the data active means inhibition above about 35%, passing the limit was not always enough
Target sequence (P11940 whole entry, looked up): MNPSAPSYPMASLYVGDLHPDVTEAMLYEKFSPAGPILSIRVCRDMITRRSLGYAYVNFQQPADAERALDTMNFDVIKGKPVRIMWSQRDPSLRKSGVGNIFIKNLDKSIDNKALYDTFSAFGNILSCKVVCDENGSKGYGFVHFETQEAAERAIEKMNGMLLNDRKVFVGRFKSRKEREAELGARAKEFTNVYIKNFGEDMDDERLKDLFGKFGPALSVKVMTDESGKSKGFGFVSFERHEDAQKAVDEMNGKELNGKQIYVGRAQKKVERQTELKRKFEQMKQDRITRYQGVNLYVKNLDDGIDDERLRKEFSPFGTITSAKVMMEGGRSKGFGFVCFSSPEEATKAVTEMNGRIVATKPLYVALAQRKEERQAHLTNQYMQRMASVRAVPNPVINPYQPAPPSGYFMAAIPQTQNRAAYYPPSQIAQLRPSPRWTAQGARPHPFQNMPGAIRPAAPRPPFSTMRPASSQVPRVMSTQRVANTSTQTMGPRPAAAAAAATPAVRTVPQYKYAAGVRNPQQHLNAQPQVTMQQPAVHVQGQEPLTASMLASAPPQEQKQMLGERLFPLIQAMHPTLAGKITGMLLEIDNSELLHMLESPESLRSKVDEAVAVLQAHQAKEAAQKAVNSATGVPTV
eIF4H inh – inhibitors of RNA binding by human eIF4H | AID 2012 | 290,000 compounds, 0.94% hits | inhibition, % at 35 µM | eIF4H fluorescence polarization binding assay | Q15056;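 further: calls also rest on retests at 20 µM and on dose response follow-up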
PABP FP inh – blocks human PABP binding to poly(A) RNA; P11940; fluorescence polarization; inhibition, % at 35 µM; 290,000 compounds, 1% hits; AID 2014;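 further: calls also rest on retests at 20 µM and on dose response follow-up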
NRP1-CendR mod – modulators of CendR peptide binding to human neuropilin-1; 360,000 compounds, 0.85% hits; inhibition, % at 25 µM; FAM-RPARPAR peptide binding to NRP-1, fluorescence polarization;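 active means inhibition or corrected inhibition above about 18%, plus a signal ratio from 0.5 to 1.5, limit read from the data, passing the limit was not always enough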
Numbers stand for hits. Only some compounds are listed: those with a hit (about 2.1% of all), similar ones and a draw of the others. Unless noted, how the calls were made is not given here.

What do the screens show for `Cc1ccc(S(=O)(=O)CCC(=O)Nc2nnc(-c3cccs3)o2)cc1`?
PABP1 MLLE inh: inactive; NRP1-CendR mod: inactive

How did Oc1ccc2ccccc2c1C=Nc1ccccc1Br do in these assays?
PABP1 MLLE inh: inactive; eIF4H inh: inactive; PABP FP inh: inactive; NRP1-CendR mod: inactive

What do the screens show for `CCC(=O)c1cn(CC(=O)Nc2ccc(C)cc2)c2ccccc12`?
PABP1 MLLE inh: inactive; eIF4H inh: inactive; PABP FP inh: inactive; NRP1-CendR mod: inactive

Results for CCN(CCCNC(=O)CNC(=O)c1nn(-c2ccc(OC)cc2OC)c(=O)c2ccccc12)c1cccc(C)c1 ?
PABP1 MLLE inh: inactive; eIF4H inh: inactive; PABP FP inh: inactive; NRP1-CendR mod: 25

Results for CCOc1ccc(S(=O)(=O)N/N=C(\C)C2CCCCC2)cc1 ?
PABP1 MLLE inh: inactive; eIF4H inh: 71; PABP FP inh: active; NRP1-CendR mod: inactive

Results for CN1CCC(=O)N([C@H](CSc2ccc(Br)cc2)Cc2ccccc2)CC1 ?
PABP1 MLLE inh: inactive; eIF4H inh: inactive; PABP FP inh: inactive; NRP1-CendR mod: inactive

What do the screens show for `Cc1ccc(S(=O)(=O)N2CCN(C(=O)Cc3ccccc3)CC2)cc1C`?
PABP1 MLLE inh: inactive; NRP1-CendR mod: 23

What do the screens show for `CC(C(=O)O)N1C(=O)/C(=C/C=C/c2ccco2)SC1=S` (stereo unspecified)?
PABP1 MLLE inh: inactive; eIF4H inh: 88.8; PABP FP inh: 86.8; NRP1-CendR mod: inactive

What do the screens show for `NC(=O)C(c1ccc(Cl)cc1Cl)c1ncc(C(F)(F)F)cc1Cl` (stereo unspecified)?
PABP1 MLLE inh: inactive; eIF4H inh: inactive; PABP FP inh: inactive; NRP1-CendR mod: 23

How did O=C(NC1CCCC1)c1ccc2nc(-c3ccco3)c(-c3ccco3)nc2c1 do in these assays?
PABP1 MLLE inh: inactive; eIF4H inh: 102; PABP FP inh: 60; NRP1-CendR mod: inactive

What do the screens show for `CC(=O)Nc1ccc(Nc2nc3ccccc3n3cnnc23)cc1`?
PABP1 MLLE inh: inactive; eIF4H inh: inactive; PABP FP inh: inactive; NRP1-CendR mod: inactive

How did COc1ccc(F)cc1CSc1nnnn1-c1ccc(O)cc1 do in these assays?
PABP1 MLLE inh: inactive; eIF4H inh: inactive; PABP FP inh: inactive; NRP1-CendR mod: 23.0

What do the screens show for `N=c1c(S(=O)(=O)c2ccccc2)cc2c(=O)n3ccccc3nc2n1Cc1ccco1`?
PABP1 MLLE inh: inactive; eIF4H inh: 94.8; PABP FP inh: 59.6; NRP1-CendR mod: inactive

Results for C[C@@H]1CN([C@@H](C)CO)C(=O)c2cc(Br)cnc2O[C@@H]1CN(C)S(C)(=O)=O ?
PABP1 MLLE inh: inactive; NRP1-CendR mod: inactive

How did Cc1cccc(CN2C(=O)N/C(=C/c3ccc(C)s3)C2=O)c1 do in these assays?
PABP1 MLLE inh: inactive; eIF4H inh: 68.8; PABP FP inh: 88.0; NRP1-CendR mod: inactive

How did Cc1ccc(C(=O)NC(=S)Nc2ccc3[nH]c(=O)[nH]c3c2)c(C)c1 do in these assays?
PABP1 MLLE inh: 38; eIF4H inh: inactive; PABP FP inh: inactive; NRP1-CendR mod: inactive

What do the screens show for `Cc1ccc(CN2C(=O)CCC2C(=O)NC2CC2)cc1` (stereo unspecified)?
PABP1 MLLE inh: inactive; eIF4H inh: inactive; PABP FP inh: inactive; NRP1-CendR mod: 26.5

Results for CCOC(=O)c1c(-c2ccccc2)csc1NC(=O)CSc1ccccc1 ?
PABP1 MLLE inh: inactive; eIF4H inh: inactive; PABP FP inh: inactive; NRP1-CendR mod: inactive

How did CCCCC(=O)N/N=C/c1sccc1C do in these assays?
PABP1 MLLE inh: inactive; eIF4H inh: inactive; PABP FP inh: inactive; NRP1-CendR mod: inactive

How did Cc1cc(CN2CCCC(N3CCc4ccccc4C3)C2)cc(C)c1O (stereo unspecified) do in these assays?
PABP1 MLLE inh: inactive; eIF4H inh: inactive; PABP FP inh: inactive; NRP1-CendR mod: inactive

Results for CCCCC(CC)Cn1c(N)c(C#N)c2nc3ccccc3nc21 (stereo unspecified) ?
PABP1 MLLE inh: inactive; eIF4H inh: 68.4; PABP FP inh: 64.3; NRP1-CendR mod: inactive

What do the screens show for `C=CCN(CC=C)Cc1c(O)ccc2c(=O)c(-c3ccccc3)coc12`?
PABP1 MLLE inh: inactive; eIF4H inh: inactive; PABP FP inh: inactive; NRP1-CendR mod: inactive

What do the screens show for `Cn1cc(C(=O)N/N=C/C(Br)=C\c2ccccc2)ccc1=O`?
PABP1 MLLE inh: inactive; eIF4H inh: 56.7; PABP FP inh: 27.5; NRP1-CendR mod: inactive

How did COc1ccc(N=C2S/C(=C\c3ccc(OCC(=O)O)cc3)C(=O)N2CCc2c[nH]c3ccccc23)cc1 do in these assays?
PABP1 MLLE inh: inactive; eIF4H inh: inactive; PABP FP inh: 44; NRP1-CendR mod: inactive

How did COc1cccc(CC2(CO)CCCN(Cc3ccc(C)s3)C2)c1 (stereo unspecified) do in these assays?
PABP1 MLLE inh: inactive; eIF4H inh: inactive; PABP FP inh: inactive; NRP1-CendR mod: inactive

Results for CCS(=O)(=O)c1nc(S(=O)(=O)c2ccc(Cl)cc2)c(N2CCOCC2)s1 ?
PABP1 MLLE inh: inactive; eIF4H inh: inactive; PABP FP inh: inactive; NRP1-CendR mod: 35

How did CCOCc1nnc(NC(=O)C2CC(=O)N(C3CCCC3)C2)s1 (stereo unspecified) do in these assays?
PABP1 MLLE inh: inactive; eIF4H inh: inactive; PABP FP inh: inactive; NRP1-CendR mod: inactive

Results for COc1ccc(/C=C/C(=O)Nc2ccccc2C(F)(F)F)cc1 ?
PABP1 MLLE inh: inactive; eIF4H inh: inactive; PABP FP inh: inactive; NRP1-CendR mod: inactive

What do the screens show for `CCc1nnc(NC(=O)CSc2nc(C)cc(C)c2C#N)s1`?
PABP1 MLLE inh: inactive; eIF4H inh: inactive; PABP FP inh: inactive; NRP1-CendR mod: inactive

How did CCCCc1ccc(-c2csc(/C(C#N)=C\c3ccco3)n2)cc1 do in these assays?
PABP1 MLLE inh: inactive; eIF4H inh: 55; PABP FP inh: inactive; NRP1-CendR mod: inactive

What do the screens show for `CCC(=O)c1cn(CC(=O)Nc2ccccc2)c2ccccc12`?
PABP1 MLLE inh: inactive; eIF4H inh: inactive; PABP FP inh: inactive; NRP1-CendR mod: 34.1

What do the screens show for `CCN(CC)c1ccc(NC(=O)CCS(=O)(=O)c2ccc(Br)cc2)c(C)c1`?
PABP1 MLLE inh: inactive; eIF4H inh: 93; PABP FP inh: 42; NRP1-CendR mod: inactive

How did Cc1ccc(C(=O)Nc2nnc(CC(=O)N/N=C/c3ccc(O)c(O)c3)s2)cc1 do in these assays?
PABP1 MLLE inh: inactive; NRP1-CendR mod: inactive

What do the screens show for `O=C(CC1SC(N2CCOCC2)=NC1=O)Nc1cc([N+](=O)[O-])ccc1Cl` (stereo unspecified)?
PABP1 MLLE inh: inactive; eIF4H inh: inconclusive; PABP FP inh: 64; NRP1-CendR mod: inactive

How did NS(=O)(=O)c1ccc2c(c1)oc(=O)c1cc(S(N)(=O)=O)ccc12 do in these assays?
PABP1 MLLE inh: inactive; eIF4H inh: inactive; PABP FP inh: inactive; NRP1-CendR mod: inactive

What do the screens show for `O=C(c1ccc(C(=O)N2CCOCC2)s1)N1CCOCC1`?
PABP1 MLLE inh: inactive; eIF4H inh: inactive; PABP FP inh: inactive; NRP1-CendR mod: inactive

What do the screens show for `O=C1/C(=C/c2ccco2)Cc2ccccc21`?
PABP1 MLLE inh: inactive; eIF4H inh: 80; PABP FP inh: active; NRP1-CendR mod: inactive

Results for Cc1ccc(NC(=O)C(C)N=C2NS(=O)(=O)c3ccccc32)cc1F (stereo unspecified) ?
PABP1 MLLE inh: inactive; eIF4H inh: inactive; PABP FP inh: inactive; NRP1-CendR mod: 21

Screening data from PubChem BioAssay.
